Test results from PubChem BioAssay (Tox21).
Results filed as inconclusive are left out. The source made the active and inactive calls. Calls follow the shape of the dose curve; as a rule, active = well fitted cell-killing curve with a large enough effect in the repeat runs; inconclusive = weak or mixed curves, or effect the other way; inactive = no such curve, though single readings can be large or run the other way.

Assay: qHTS assay to identify small molecule antagonists of the sonic hedgehog signaling (Shh) pathway - cell viability counter screen (AID 1259367); also: nearly all actives have a fitted effect of over 55% in size
Settings: NIH/3T3 Gli1-Luc viability, CellTiter-Fluor, 24 h; series mostly up to 92.4 µM; viability change, negative = cytotoxic: at the top concentration
How it was run: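 Cytotoxicity was assessed in parallel with Shh reporter activity by measuring live-cell protease fluorescence (CellTiter-Fluor) in NIH/3T3 cells stably carrying Gli1-Luc, treated with compound under conditioned medium stimulation for 23 hr plus 1 hr reagent incubation.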
% is scaled to controls: 0 for no effect and ±100 for the full control effect; potency is read from the fitted curve at half-maximal effect.

Question: For `CCOC(=O)[C@@H](C)Oc1ccc(Oc2nc3ccc(Cl)cc3o2)cc1`, which “viability change, negative = cytotoxic” value is on record?
Answer: -3.28% (inactive)

Question: Which “viability change, negative = cytotoxic” value does the source give for `CCCCCCCCSCCO` here?
Answer: 2.16% (inactive)

Question: With `CC(C)(C)C(=O)C(Oc1ccc(Cl)cc1)n1ccnc1` (centres undefined) as the molecule, how does the “viability change, negative = cytotoxic” value read?
Answer: -12% [at 42.5 µM] (inactive)

Question: With `CC1(C)C2=CCCC(C)(C)[C@]23CC[C@H]1C3` as the molecule, how does the “viability change, negative = cytotoxic” value read?
Answer: -6.71% (inactive)

Question: With `CCC(C(=O)OCCOCCN(CC)CC)c1ccccc1` (centres undefined) as the molecule, how does the “viability change, negative = cytotoxic” value read?
Answer: 0.451% [at 42.5 µM] (inactive)

Question: For `C[Si]1(C)O[Si](C)(C)O[Si](C)(C)O1`, which “viability change, negative = cytotoxic” value is on record?
Answer: -0.102% (inactive)

Question: With `CN1C(=O)CC(C)(c2ccccc2)C1=O` (centres undefined) as the molecule, how does the “viability change, negative = cytotoxic” value read?
Answer: 3.32% [at 42.5 µM] (inactive)

Question: For `CCOc1cc(N)c(Cl)cc1C(=O)NCC1CN(Cc2ccc(F)cc2)CCO1` (centres undefined), which “viability change, negative = cytotoxic” value is on record?
Answer: -9.04% [at 42.5 µM] (inactive)

Question: For `CC(=O)Oc1ccc(C(=C2CCCCC2)c2ccc(OC(C)=O)cc2)cc1`, which “viability change, negative = cytotoxic” value is on record?
Answer: -19.5% [at 42.5 µM] (inactive)

Question: Which Potency does the source give for `CCCCC1C(=O)N(c2ccccc2)N(c2ccc(O)cc2)C1=O` (centres undefined) here?
Answer: 16.8 µM (active)

Question: Which “viability change, negative = cytotoxic” value does the source give for `Cc1ccc(Nc2nccc(N(C)c3ccc4c(C)n(C)nc4c3)n2)cc1S(N)(=O)=O` here?
Answer: -20.7% [at 42.5 µM] (inactive)

Question: With `COc1cc2[nH]c(=O)[nH]c(=O)c2cc1OC` as the molecule, how does the “viability change, negative = cytotoxic” value read?
Answer: 0.525% [at 42.5 µM] (inactive)

Question: With `CC(=O)[C@H]1CC[C@H]2[C@@H]3C=CC4=CC(=O)CC[C@@]4(C)[C@@H]3CC[C@]12C` as the molecule, how does the “viability change, negative = cytotoxic” value read?
Answer: 2.92% [at 42.5 µM] (inactive)

Question: For `CCn1cc(C(=O)O)c(=O)c2cc(F)c(N3CCNCC3)nc21`, which “viability change, negative = cytotoxic” value is on record?
Answer: 5.73% [at 42.5 µM] (inactive)

Question: Which “viability change, negative = cytotoxic” value does the source give for `CCCCC(=O)O[C@]1(C(=O)CO)CC[C@H]2[C@@H]3CCC4=CC(=O)CC[C@]4(C)[C@H]3[C@@H](O)C[C@@]21C` here?
Answer: 1.06% [at 42.5 µM] (inactive)

Question: With `CN1CCCN=C1/C=C/c1cccs1` as the molecule, how does the “viability change, negative = cytotoxic” value read?
Answer: 3.99% [at 42.5 µM] (inactive)

Question: Which “viability change, negative = cytotoxic” value does the source give for `O=C(NCCCN1CCOCC1)c1ccc(Cl)cc1` here?
Answer: -1.95% [at 42.5 µM] (inactive)

Question: Which “viability change, negative = cytotoxic” value does the source give for `CCCCCC=CCC=CCCCCCCCC(=O)OCC` here?
Answer: 2.96% [at 42.5 µM] (inactive)

Question: For `CC(=O)CC(c1ccc([N+](=O)[O-])cc1)c1c(O)c2ccccc2oc1=O` (centres undefined), which “viability change, negative = cytotoxic” value is on record?
Answer: -17% [at 42.5 µM] (inactive)

Question: Which “viability change, negative = cytotoxic” value does the source give for `CCc1nn(CCCN2CCN(c3cccc(Cl)c3)CC2)c(=O)n1CCOc1ccccc1` here?
Answer: -7.63% [at 42.5 µM] (inactive)

Question: With `c1cnc2c(n1)CCCC2` as the molecule, how does the “viability change, negative = cytotoxic” value read?
Answer: 0.107% (inactive)

Question: Which “viability change, negative = cytotoxic” value does the source give for `CCOC(=O)C(C)Oc1ccc(Oc2nc3ccc(Cl)cc3o2)cc1` (centres undefined) here?
Answer: 3.73% (inactive)

Question: Which “viability change, negative = cytotoxic” value does the source give for `Nc1c(I)cc(I)c(C(=O)N(CCC(=O)O)c2ccccc2)c1I` here?
Answer: -2.92% [at 42.5 µM] (inactive)

Question: For `O=C(O)C(Cc1cc(I)c(O)c(I)c1)c1ccccc1` (centres undefined), which “viability change, negative = cytotoxic” value is on record?
Answer: -0.914% [at 42.5 µM] (inactive)

Question: For `COC(=O)c1cc(Cl)ccc1NS(=O)(=O)C(F)(F)F`, which “viability change, negative = cytotoxic” value is on record?
Answer: -0.964% [at 42.5 µM] (inactive)

Question: Which “viability change, negative = cytotoxic” value does the source give for `O=C1OCCN1/N=C/c1ccc([N+](=O)[O-])o1` here?
Answer: -10.9% [at 42.5 µM] (inactive)

Question: With `CCC1(C)CC(=O)NC1=O` (centres undefined) as the molecule, how does the “viability change, negative = cytotoxic” value read?
Answer: 6.62% [at 42.5 µM] (inactive)

Question: With `N#C[C@@H]1C[C@@H]2C[C@@H]2N1C(=O)[C@@H](N)C12CC3CC(CC(O)(C3)C1)C2` as the molecule, how does the “viability change, negative = cytotoxic” value read?
Answer: 0.927% [at 42.5 µM] (inactive)

Question: Which “viability change, negative = cytotoxic” value does the source give for `CC1(C)O[C@@H]2C[C@H]3[C@@H]4CCC5=CC(=O)C=C[C@]5(C)[C@H]4[C@@H](O)C[C@]3(C)[C@]2(C(=O)CO)O1` here?
Answer: -4.61% [at 42.5 µM] (inactive)
